Assay outcomes: PubChem, National Center for Advancing Translational Sciences (NCATS)
TRHR enhancer: TRH receptor (human) allosteric enhancement; P34981; TRHR cells, fluo-8 calcium fluorescence, EC20 TRH enhancement; enhancement, % at 2 µM; actives 0.66% (n = 360,000); AID 493056; in the data active means enhancement above about 30%
Target sequence (P34981 whole entry, looked up): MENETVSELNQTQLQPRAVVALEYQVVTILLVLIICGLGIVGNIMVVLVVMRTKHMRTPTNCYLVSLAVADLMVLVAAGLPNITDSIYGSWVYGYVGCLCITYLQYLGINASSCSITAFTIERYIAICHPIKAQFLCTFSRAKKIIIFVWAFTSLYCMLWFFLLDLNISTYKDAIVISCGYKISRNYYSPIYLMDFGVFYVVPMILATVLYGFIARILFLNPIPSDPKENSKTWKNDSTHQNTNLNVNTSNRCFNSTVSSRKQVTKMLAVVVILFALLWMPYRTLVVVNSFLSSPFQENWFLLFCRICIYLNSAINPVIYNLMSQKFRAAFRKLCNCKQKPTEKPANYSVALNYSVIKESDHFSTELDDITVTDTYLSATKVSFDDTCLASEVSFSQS
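TRHR-expressing cells loaded with fluo-8 calcium dye were read kinetically (ex 480/em 530) during compound addition, then stimulated with an EC20 of TRH (10 nM final). Enhancement of the Gq-mediated intracellular calcium response was scored.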
D1 ag: human D1 receptor agonism; P21728; HEK293 T-REx D1 cells, calcium flux, agonist mode; activation, % at 2 µM; actives 1% (n = 360,000); AID 504660
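Inducible HEK293 T-REx D1 cells, force-coupled to calcium signalling, were plated at 4000 cells/well with tetracycline and held overnight at 30 C. After no-wash calcium dye loading, compound-evoked calcium rise over 180 s flagged agonists.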
TRHR agonist: TRH receptor (human) agonism; activation, % at 2 µM; TRHR cells, calcium flux fluo-8, FDSS agonist mode; P34981; actives 0.18% (n = 360,000)
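Steps: seed TRHR cells overnight; add fluo-8 no-wash Ca dye, RT 30 min–1.5 h; record 10 s baseline; pin-transfer compounds; monitor fluorescence 1 cycle/s for the agonist window. Calcium increases flag candidate agonists.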
D1 PAM: potentiators of human D1 dopamine receptor; potentiation, % at 10 µM; P21728; actives 0.036% (n = 360,000); HEK293 TREx D1 cells, calcium flux, dopamine EC20 potentiation; in the data active means potentiation above about 30%
D1 antag: antagonists of human D1 dopamine receptor; AID 504652; actives 3.2% (n = 360,000); P21728; HEK293 TREx D1 cells, calcium flux, dopamine EC80; active compounds read low; activity change, negative = inhibition, % at 10 µM; in the data active means activity change below about -30%
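HEK293 T-REx cells expressing inducible, force-coupled D1 receptor; no-wash Ca dye, 30–90 min RT. Cmpd → 180 s read at 1 Hz → EC80 DA → 180 s read.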
LDHA inh: inhibitors of human lactate dehydrogenase A; purified LDHA, NADH/diaphorase-resazurin fluorescence; active compounds read low; activity change, % (values are at about 110 or 230 µM); P00338; actives 0.15% (n = 480,000); in the data active means activity change below about -30%; inconclusive means mostly about -25% to -30%
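Human LDH5 at 2 nM final in Tris HCl pH 7.4 with 0.06 mM NADH and 0.2 mM pyruvate, reacted 5 minutes at room temperature. Remaining NADH coupled via diaphorase/resazurin; resorufin fluorescence read at 0 and 20 minutes, normalized to enzyme-free and DMSO wells.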
Numbers stand for hits; . = inactive; ? = inconclusive; / = no result given; ! = not active in a repeat. The list is not random: actives were taken first. Their share in the collection is about 3.6%. Unless noted, no stated cut-off is given here; in the data, active means activation above about 30%; inactive means the rest.

SMILES	TRHR enhancer	D1 ag	TRHR agonist	D1 PAM	D1 antag	LDHA inh
Cc1nonc1CN1CCN(C(C(=O)O)c2c[nH]c3cc(Br)ccc23)CC1 (stereo unspecified)	/	/	/	/	/	.
O=S(=O)(NCc1ccc2c(c1)OCO2)c1cccc2cccnc12	.	.	.	.	-51.6	.
Cc1ccc(-c2c(NC(=O)c3ccco3)n(-c3ccc(C)cc3)nc(C)c2=O)cc1	/	/	/	/	/	.
CCCNC(=O)C(C)NC(=O)CCc1c[nH]c2ccccc12 (stereo unspecified)	/	/	/	/	/	.
O=C(Nc1ccc2c(c1)OCO2)C1CCN(C(=O)c2oc3ccccc3c2COc2ccccc2)CC1	/	/	/	/	/	.
O=C(NC1CCN(Cc2ccccc2)CC1)c1ccccc1	.	.	.	.	.	.
CCN(Cc1ccccc1)S(=O)(=O)c1ccc(C(=O)N(CCCN(C)C)c2nc3cc4c(cc3s2)OCO4)cc1	.	.	.	.	-66	.
CC(=O)N1N=C2/C(=C/c3ccccc3)CCCC2C1c1ccccc1 (stereo unspecified)	31	.	.	.	.	.
COc1ccccc1NC(=O)COc1ccc2c(=O)c(-c3ccccc3)c(C)oc2c1	/	/	/	/	/	.
Cc1ccc(COC(=O)c2ccc(Cl)c(S(=O)(=O)N3CCCCC3)c2)cc1	/	/	/	/	/	.
Cn1c(Oc2ccc3cc(Br)ccc3c2)c(C#N)c(=O)n(C)c1=O	/	/	/	/	/	.
CCCN(C(=O)CSc1nc2ccccc2n1CC)C1CCS(=O)(=O)C1 (stereo unspecified)	.	.	.	.	-30	.
CCCCNC(C(=O)c1c[nH]c2c(CC)cccc12)c1ccccc1 (stereo unspecified)	/	/	/	/	/	.
Cn1c2c(c(=O)n(C)c1=O)C(C(F)(F)F)(C(F)(F)F)N=C(CCC1CCCCC1)N2	.	.	.	.	-52.3	.
COc1ccc(CNC(=O)Cn2c(SCC(=O)N(C)c3ccccc3)nc3ccccc32)cc1	.	.	.	.	.	.
COc1ccc(C(=O)CSc2nnc(Cn3cnc4ccccc43)o2)cc1	.	.	.	.	-33.7	.
Cc1cccc(-c2nc(C#N)c(N3CCOCC3)o2)c1	/	/	/	/	/	-31.3
Cc1c(CCC(=O)NCCc2cccc(F)c2)c(=O)oc2cc(O)ccc12	/	/	/	/	/	.
CCOC(=O)c1c(C)[nH]c(C(=O)COC(=O)/C=C/c2cccc(OC)c2OC)c1C	.	.	.	.	.	.
Clc1ccc(OCCCNCc2ccccc2)c2ccccc12	.	31.1	.	.	.	.
CC(C)CC(=O)Nc1nnc(SCC(=O)NC2CCCC2)s1	/	/	/	/	/	.
O=C(Nc1cc(-n2cnnn2)ccc1Cl)c1ccc(Br)o1	/	/	/	/	/	.
CC1CCCCN1S(=O)(=O)c1ccc(C(=O)N2CCOCC2)cc1 (stereo unspecified)	33	.	.	.	.	.
O=C(COC(=O)c1ccc(F)c(S(=O)(=O)N2CCOCC2)c1)Nc1ccccc1OC(F)F	/	/	/	/	/	.
CN(C)c1nc(N)nc(CSc2nnnn2-c2ccc(F)cc2)n1	38	.	.	.	.	.
SMILES	TRHR enhancer	D1 ag	TRHR agonist	D1 PAM	D1 antag	LDHA inh
O=C(c1ccc(CS(=O)c2ccccc2Cl)o1)N1CCN(c2ccccn2)CC1 (stereo unspecified)	.	.	.	.	-35.7	.
COc1ccc(NC(=O)CO/N=C2\CCCc3nonc32)cc1	.	.	.	.	.	.
O=C(Cc1ccccc1)Nc1sc2c(c1C(=O)Nc1ccccc1Cl)CCCCC2	33	.	.	.	.	.
O=C(COc1ccc(Br)cc1)N1CCCCCC1	.	.	.	.	.	.
Cc1nc(-c2ccccn2)nc(N2CCOCC2)c1Cl	.	.	.	.	-43	.
CC(C)=CCC[C@](C)(O[C@@H]1O[C@H](CO[C@@H]2O[C@H](CO)[C@@H](O)[C@H](O)[C@H]2O)[C@@H](O)[C@H](O)[C@H]1O)C1CC[C@]2(C)C1C(=O)CC1[C@@]3(C)CC[C@H](O[C@H]4O[C@@H](CO)[C@H](O)[C@@H](O)[C@@H]4O)C(C)(C)C3CC[C@]12C (stereo partly specified)	/	/	/	/	/	.
Cc1noc(CS(=O)(=O)Cc2ccccc2C)n1	/	/	/	/	/	.
CNCCCOc1ccc(C(C)(C)c2ccccc2)cc1	.	53	.	.	.	/
Cc1ccc(NC(=O)CCN2C(=O)NC3(CCCC3)C2=O)cc1S(=O)(=O)N1CCOCC1	.	.	.	.	-92	.
Cc1ccc(Cn2nc(C)c(C(=O)OCC(=O)c3cc(C)n(C(C)C)c3C)c2Cl)cc1	/	/	/	/	/	.
Cc1cc(C)c2c(=O)n(CC(=O)NC3CCCC3)sc2n1	.	.	.	.	.	.
Cc1cc(C(=O)OCC(=O)c2cc(C)n(C)c2C)c2ccccc2n1	/	/	/	/	/	.
O=C1C2CCCN2C(=O)N1CCCCN1CCN(c2ccc(F)cc2)CC1 (stereo unspecified)	.	.	.	.	-33.5	.
Cc1csc2nc(COC(=O)c3ccccc3NC(=O)c3cccc(Br)c3)cc(=O)n12	.	.	.	.	-53	.
CC(C)NS(=O)(=O)c1ccc2nc(NC(=O)c3cncc(Br)c3)sc2c1	.	.	.	.	-52	.
CN1C(=O)/C(=C\c2cccc(OCc3ccccc3)c2)SC1=S	.	.	.	.	-34	.
O=C(CCCN1C(=O)c2ccccc2C1=O)NCc1ccc(F)cc1	.	.	.	.	.	.
Cc1ccc(-c2ccc(CCC(=O)O)n2NC(=O)c2ccco2)cc1	.	.	.	.	.	.
COCCNc1c(-c2ccc(OC)c(OC)c2)nc2ccc(Cl)cn12	.	.	.	.	.	.
CC(=O)Nc1cccc(NC(=O)c2ccc(COc3ccccc3)cc2)c1	.	36.1	.	/	.	.
CC1=C(C(=O)OC(C)(C)C)C(c2ccccc2Cl)NC(=S)N1 (stereo unspecified)	/	/	/	/	/	.
Cc1ccc2nc(NCCc3ccc(Cl)cc3)c3nncn3c2c1	.	.	.	.	-61!	.
c1ccc(CCNCCOc2ccccc2)cc1	.	.	.	.	-53	.
